The record followed here is PubChem BioAssay (EPA / NIEHS).

Read-out in test [1]: Tissue plasminogen activator (tPA), PLAT (gene 5327)
The experiment in a line: BSK_BE3C_tPA: BioMAP Diversity Plus: BE3C Assay for Tissue plasminogen activator (tPA) Biomarker Activity (AID 2283041).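 On outcome: tPA level quantified by ELISA one day after compound addition.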 Conditions: primary human bronchial epithelial cells; actives raise or lower the signal. The procedure, abridged:
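Primary human bronchial epithelial cells in the BE3C system, exposed to compound for 24 h. tPA was quantified by ELISA; DMSO served as baseline, with gain or loss of signal fitted. Cytotoxicity checked in parallel cultures by SRB total-protein staining.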

Read-out in test [2]: Interleukin-8 (IL8), CXCL8 (gene 3576)
As to the kind of experiment: BSK_CASM3C_IL8: BioMAP Diversity Plus: CASM3C Assay for Interleukin-8 (IL8) Biomarker Activity (AID 2283042).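 Further: IL-8 protein level quantified by ELISA.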 The following applies: primary human coronary artery smooth muscle cells; actives raise or lower the signal.

Read-out in test [3]: Human Leukocyte Antigen - DR isotype (HLADR), HLA-DRA (gene 3122)
The experiment in a line: BSK_CASM3C_HLADR: BioMAP Diversity Plus: CASM3C Assay for Human Leukocyte Antigen - DR isotype (HLADR) Biomarker Activity (AID 2283043).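 Further: cell-surface HLA-DR protein level quantified by ELISA.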 The following applies: primary human coronary artery smooth muscle cells; actives raise or lower the signal.

Read-out in test [4]: Macrophage colony-stimulating factor (MCSF), CSF1 (gene 1435)
The experiment in a line: BSK_CASM3C_MCSF: BioMAP Diversity Plus: CASM3C Assay for Macrophage colony-stimulating factor (MCSF) Biomarker Activity (AID 2283044).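 Further: M-CSF protein amount quantified by ELISA after 24 h exposure.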 The following applies: primary human coronary artery smooth muscle cells; actives raise or lower the signal.

Read-out in test [5]: Low-density lipoprotein receptor (LDLR), LDLR (gene 3949)
The experiment in a line: BSK_CASM3C_LDLR: BioMAP Diversity Plus: CASM3C Assay for Low-density lipoprotein receptor (LDLR) Biomarker Activity (AID 2283045).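 Further: LDLR protein level on the cell surface quantified by ELISA.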 The following applies: primary human coronary artery smooth muscle cells; actives raise or lower the signal.

Read-out in test [6]: Monocyte Chemoattractant Protein-1 (MCP1), CCL2 (gene 6347)
The experiment in a line: BSK_CASM3C_MCP1: BioMAP Diversity Plus: CASM3C Assay for Monocyte Chemoattractant Protein-1 (MCP1) Biomarker Activity (AID 2283046).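 Further: MCP-1 level quantified by ELISA 24 h after dosing.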 The following applies: primary human coronary artery smooth muscle cells; actives raise or lower the signal.

Test [7] can be described thus: BSK_CASM3C_Proliferation: Cell Proliferation Assessment in the BioMAP Diversity Plus: CASM3C Assay (AID 2283047).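 Further: sulforhodamine B total protein stain as relative cell number at 560 nm; sub-confluent cells exposed 48 h before staining; fitted both ways against DMSO so gain or loss of cell number.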 The following applies: primary human coronary artery smooth muscle cells.
Read-out in test [8]: Monokine induced gamma interferon (MIG), CXCL9 (gene 4283)
As to the kind of experiment: BSK_CASM3C_MIG: BioMAP Diversity Plus: CASM3C Assay for Monokine induced gamma interferon (MIG) Biomarker Activity (AID 2283048).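 Further: MIG protein level measured by ELISA.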 The following applies: primary human coronary artery smooth muscle cells; actives raise or lower the signal.

Read-out in test [9]: serum amyloid A (SAA), SAA1 (gene 6288)
As to the kind of experiment: BSK_CASM3C_SAA: BioMAP Diversity Plus: CASM3C Assay for serum amyloid A (SAA) Biomarker Activity (AID 2283049).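 Further: SAA protein level quantified by ELISA.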 Conditions: primary human coronary artery smooth muscle cells; actives raise or lower the signal.

A short description of test [10]: BSK_CASM3C_SRB: Viability Assessment in the BioMAP Diversity Plus: CASM3C Assay (AID 2283050). The following applies: primary human coronary artery smooth muscle cells.
Read-out in test [11]: Thrombomodulin, THBD (gene 7056)
As to the kind of experiment: BSK_CASM3C_Thrombomodulin: BioMAP Diversity Plus: CASM3C Assay for Thrombomodulin Biomarker Activity (AID 2283051).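 Further: thrombomodulin protein level measured by ELISA 24 h after dosing.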 The following applies: primary human coronary artery smooth muscle cells; actives raise or lower the signal.

Read-out in test [12]: Tissue Factor, F3 (gene 2152)
As to the kind of experiment: BSK_CASM3C_TissueFactor: BioMAP Diversity Plus: CASM3C Assay for Tissue Factor Biomarker Activity (AID 2283052).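 Further: cell surface tissue factor protein level read by ELISA.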 Conditions: primary human coronary artery smooth muscle cells; actives raise or lower the signal.

Read-out in test [13]: Interferon-gamma inducible Protein 10 (IP10), CXCL10 (gene 3627)
The experiment in a line: BSK_hDFCGF_IP10: BioMAP Diversity Plus: hDFCGF Assay for Interferon-gamma inducible Protein 10 (IP10) Biomarker Activity (AID 2283053). The following applies: primary human foreskin fibroblasts; actives raise or lower the signal. The procedure, abridged: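 Primary human foreskin fibroblasts exposed to chemicals for 24 h. IP-10 measured by ELISA; changes fitted bidirectionally against DMSO baseline.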

Read-out in test [14]: Urokinase-type plasminogen activator receptor (uPAR), PLAUR (gene 5329)
As to the kind of experiment: BSK_CASM3C_uPAR: BioMAP Diversity Plus: CASM3C Assay for Urokinase-type plasminogen activator receptor (uPAR) Biomarker Activity (AID 2283054).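 Further: cell-surface uPAR protein level quantified by ELISA.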 Conditions: primary human coronary artery smooth muscle cells; actives raise or lower the signal.

Read-out in test [15]: Vascular cell adhesion molecule 1 (VCAM1), VCAM1 (gene 7412)
The experiment in a line: BSK_CASM3C_VCAM1: BioMAP Diversity Plus: CASM3C Assay for Vascular cell adhesion molecule 1 (VCAM1) Biomarker Activity (AID 2283055).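 Further: VCAM-1 protein level quantified by ELISA on the cells.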 The following applies: primary human coronary artery smooth muscle cells; actives raise or lower the signal.

Read-out in test [16]: Collagen III, COL3A1 (gene 1281)
The experiment in a line: BSK_hDFCGF_CollagenIII: BioMAP Diversity Plus: hDFCGF Assay for Collagen III Biomarker Activity (AID 2283056). The following applies: primary human foreskin fibroblasts; actives raise or lower the signal. Summed up:
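Response relative to DMSO, fitted in both directions, reflects ELISA-measured collagen III in human primary skin fibroblasts 24 h after compound addition.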

Read-out in test [17]: Epidermal growth factor receptor (EGFR), EGFR (gene 1956)
As to the kind of experiment: BSK_hDFCGF_EGFR: BioMAP Diversity Plus: hDFCGF Assay for Epidermal growth factor receptor (EGFR) Biomarker Activity (AID 2283057). Conditions: primary human foreskin fibroblasts; actives raise or lower the signal. Summed up:
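Primary human foreskin fibroblasts (hDFCGF system), sampled 24 h after dosing; EGFR quantified by ELISA. Bidirectional fit relative to DMSO baseline; SRB total-protein staining in parallel cultures for cytotoxicity.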

Read-out in test [18]: Interleukin-8 (IL8), CXCL8 (gene 3576)
The experiment in a line: BSK_hDFCGF_IL8: BioMAP Diversity Plus: hDFCGF Assay for Interleukin-8 (IL8) Biomarker Activity (AID 2283058). Conditions: primary human foreskin fibroblasts; actives raise or lower the signal. Summed up: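 Fibroblast monolayers (human foreskin, hDFCGF) received test chemical for 24 h before ELISA detection of IL-8; either increases or decreases relative to DMSO count as activity.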

Test [19] in a line: BSK_hDFCGF_Proliferation: Cell Proliferation Assessment in the BioMAP Diversity Plus: hDFCGF Assay (AID 2283059).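 Further: curves fitted for both rise and fall of signal versus DMSO baseline.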 Conditions: primary human foreskin fibroblasts. Summed up: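 This proliferation readout used SRB total-protein staining of human foreskin fibroblasts […], normalized to DMSO with bidirectional curve fitting.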
Read-out in test [20]: Macrophage colony-stimulating factor (MCSF), CSF1 (gene 1435)
As to the kind of experiment: BSK_hDFCGF_MCSF: BioMAP Diversity Plus: hDFCGF Assay for Macrophage colony-stimulating factor (MCSF) Biomarker Activity (AID 2283060). Conditions: primary human foreskin fibroblasts; actives raise or lower the signal. Summed up: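 fibroblasts (human foreskin, primary), 24 h post-dose; M-CSF by ELISA; bidirectional fit, DMSO = baseline.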

Where “and” joins values, the source holds several entries; their conditions need not be identical. Identical values can stand only once. Some structures have more than one record in an assay (separate samples or runs), and their calls can disagree. Calls of active or inactive are those of the source. How the source made its calls: active means hit-call score of the fitted dose curve at least 0.9, where 1 is the maximum; inactive means score below 0.9.

As for `c1ccc2cc3ccccc3cc2c1`, the outcome in test [1], in test [2], in test [3], in test [4], in test [5] and in test [6] was inactive. The outcome in [7], in test [8], in test [9], in test [10], in test [11] and in [12] was inactive. In addition, the outcome in test [13], in test [14], in test [15], in test [16], in test [17] and in [18] was inactive. For the same molecule, the result in test [19] and in test [20] was inactive.
As a reminder, the AC50 is the midpoint of the concentration-response curve, whichever way the signal moves. With `NC(=O)N(O)[C@@H]1COc2cc(OCc3ccccc3)ccc21`, the outcome in test [1], in test [2], in [3], in test [4], in test [5] and in test [6] was inactive. The outcome in test [7], in [8], in [9], in test [10], in [11] and in test [12] was inactive. In addition, the result in [13], in [14], in [16], in [17], in [18] and in [19] was inactive. Besides, the outcome in test [20] was inactive. For the same molecule, in test [15], the half-maximal activity concentration (AC50) is 10.2 µM (active).
As to `OC(O)(C(F)C(O)(O)C(F)(F)F)C(F)(F)F`, the AC50 was 24.6 µM (active) and 20.5 µM (active) in test [1]; 33.3 µM (active) and 28.2 µM (active) in [8]; 49.1 µM (active) in [9]; 19 µM (active) and 13.4 µM (active) in test [12]; 19.6 µM (active) in test [13]; 9.21 µM (active) and 7.73 µM (active) in test [19]. In addition, the result in [2], in test [3], in test [4], in test [5], in [6] and in test [7] was inactive. The result in test [9], in test [10], in test [11], in [13], in [14] and in [15] was inactive. For the same molecule, the result in [16], in test [17], in [18] and in test [20] was inactive.
As to `NNC(=O)c1ccncc1`, the result in test [1], in [2], in [3], in test [4], in test [5] and in test [6] was inactive. Moreover, the result in [7], in [8], in test [9], in [10], in test [11] and in test [12] was inactive. Also, the result in test [13], in test [14], in test [15], in test [16], in [17] and in [18] was inactive. Further, the result in test [19] and in test [20] was inactive.
With `CCCCCCCCCCCCCCO`, the outcome in test [1], in test [2], in test [3] and in test [17] was inactive. For the same molecule, the half-maximal activity concentration (AC50) in test [4] is 31.3 µM (active); in test [5], 32.3 µM (active); in [6], 32.4 µM (active); in test [7], 38 µM (active); in test [8], 29.5 µM (active); in test [9], 31 µM (active). In addition, the AC50 in test [10] is 30.2 µM (active); in test [11], 31.5 µM (active); in test [12] it was 31.5 µM (active); in [13], 28.3 µM (active); in test [14], 33.3 µM (active); in test [15], 20 µM (active). The AC50 in test [16] was 11 µM (active); in [18], 33.3 µM (active); in [19], 12.2 µM (active); in test [20], 24.9 µM (active).
`C[C@@H](Oc1ccc(CNC(=O)c2cccnc2Oc2ccc3c(c2)OCO3)c(F)c1)C(=O)O`: the outcome in test [1], in test [2], in test [3], in test [4], in test [5] and in test [6] was inactive. The result in test [7], in test [8], in test [9], in [10], in [11] and in test [12] was inactive. Moreover, the result in test [13], in [14], in [15], in test [16], in test [17] and in [18] was inactive. Further, the outcome in [19] and in test [20] was inactive.
